# Values joined by “and” are separate entries in the source; they are usually repeats but may differ in a detail not shown here. Identical values can stand only once. Inconclusive results are not listed. More than one record can exist for a structure, and the calls need not agree. Active and inactive are the calls of the source. The call rests on the fitted dose curve.
# Target: Cytochrome P450 1A2 (Homo sapiens) (UniProt P05177)
# Test: p450-cyp1a2 (AID 410);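 on activity change, negative = inhibition: -100% = full effect of reference inhibitor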
# Settings: recombinant CYP1A2, luciferin-ME demethylation, luminescence; series mostly up to 57 µM; activity change, negative = inhibition: at the top concentration
# Method: The P450 gene superfamily is involved in metabolism and the clearance of xenobiotics. This assay used human CYP1A2 to measure the demethylation of luciferin 6' methyl ether (Luciferin-ME; Promega-Glo) to luciferin. The luciferin is then measured by luminescence after the addition of a luciferase detection regeant. Luciferin-ME concentration in the assay was equal to its Km for CYP1A2.
# NCGC Assay Protocol Summary:
# Two uL of enzyme and substrate mix (final concentrations: 20nM CYP1A2, 100uM Luciferin-ME, 100mM KPO4) were dispensed into a white, solid bottom 1536-well microtiter plate. 23nL of compound was transferred by a pin tool. The plate was incubated at room temperature for 10 min. Two uL of an NADPH regeneration solution (Promega supplied reagent) was dispensed and the reaction was allowed to continue for 60 min at room temperature. Then the reaction was stopped by reconstituted detection reagent. After another 20 min of incubation the plate was read on the ViewLux (Perkin Elmer) at 60 sec exposure and 2x2 binning. This protocol was carried out with Promega-Glo reagents and further information can be found at http://www.promega.com/tbs/tb325/tb325.pdf. Data were normalized to the to AC100 inhibition (57 uM furafylline).
# Potency means the concentration at half of the fitted maximal effect.
# Chain of Cytochrome P450 1A2 (Homo sapiens) (P05177 whole entry, looked up): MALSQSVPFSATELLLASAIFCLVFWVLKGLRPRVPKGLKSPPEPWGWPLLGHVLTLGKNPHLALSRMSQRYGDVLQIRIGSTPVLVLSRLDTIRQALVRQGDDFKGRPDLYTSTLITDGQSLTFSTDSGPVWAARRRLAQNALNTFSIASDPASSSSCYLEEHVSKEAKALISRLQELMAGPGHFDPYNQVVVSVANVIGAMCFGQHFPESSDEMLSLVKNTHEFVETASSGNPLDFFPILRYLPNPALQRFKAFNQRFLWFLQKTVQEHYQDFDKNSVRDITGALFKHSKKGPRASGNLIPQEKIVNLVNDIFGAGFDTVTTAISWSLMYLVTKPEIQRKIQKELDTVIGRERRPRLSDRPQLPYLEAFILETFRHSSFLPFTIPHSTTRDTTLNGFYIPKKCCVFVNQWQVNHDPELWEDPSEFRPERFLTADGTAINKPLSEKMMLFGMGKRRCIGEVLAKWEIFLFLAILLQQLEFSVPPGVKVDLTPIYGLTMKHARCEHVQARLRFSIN
SMILES,"activity change, negative = inhibition",Potency
CC(=O)SCC[N+](C)(C)C,-12.5% (inactive),–
O=c1[nH]c2ccccc2n1CCCN1CCN(C(c2ccccc2)c2ccccc2)CC1,–,25.1 µM (active)
O=C1C(SCCO)=C(SCCO)C(=O)c2ccccc21,–,12.6 µM (active) and 631 nM (active)
O=C(Nc1ccccc1)c1cc([N+](=O)[O-])ccc1Cl,–,5.01 µM (active) and 631 nM (active)
NCCSSCCN,–,inactive
COc1ccccc1N1CCN(CCCCNS(=O)(=O)c2cccc3c(N(C)C)cccc23)CC1,-17.6% (inactive),–
N=C(N)SCCc1ccc(CCSC(=N)N)cc1,-3.8% (inactive),–
Oc1ccccc1O,-4.3% (inactive),–
NCCCS(=O)(=O)O,-4.7% (inactive),–
Fc1ccc(C(OCCCc2cnc[nH]2)c2ccc(F)cc2)cc1,–,0.1 µM (active)
C[C@@H](NC(=O)/C(C#N)=C/c1ccc(O)c(O)c1)c1ccccc1,–,31.6 µM (active)
NCCCCCCCCCCN,-5.5% (inactive),–
Cc1c(Nc2ncccc2C(=O)O)cccc1C(F)(F)F,–,12.6 µM (active)
N[C@H](CCCP(=O)(O)O)C(=O)O,–,inactive and 31.6 µM (active) and 25.1 µM (active)
NC(=O)C(=O)O,0.7% (inactive),–
Cc1ccc(O)c(N=Nc2ccccc2)n1,–,794 nM (active) and 158 nM (active)
N#C/C(=C\c1c[nH]c2ccccc12)C(=O)c1ccc(O)c(O)c1,–,1.26 µM (active)
CN1CCc2cc(NC(=O)Nc3cccnc3)ccc21,–,0.0794 µM (active)
O=C1NC(O)=NC1(c1ccccc1)c1ccccc1,-12.9% (inactive),–
NC[C@@H]1O[C@H](C23CC4CC(CC(C4)C2)C3)Cc2c1ccc(O)c2O,–,inactive

SMILES,"activity change, negative = inhibition",Potency
C[N+](C)(CCCCCC[N+](C)(C)CCCN1C(=O)c2cccc3cccc(c23)C1=O)CCCN1C(=O)c2cccc3cccc(c23)C1=O,10.6% (inactive),–
Cn1c(=O)c2[nH]c(-c3ccccc3)nc2n(C)c1=O,–,2 µM (active)
C=C[C@H]1CN2CC[C@@H]1C[C@@H]2[C@@H](O)c1ccnc2ccc(OC)cc12,–,inactive
CN(C)c1nc(N)c(C(=O)N=C(N)N)nc1Cl,–,1 µM (active)
c1cnc2c(c1)ccc1cccnc12,–,3.98 µM (active) and 2 µM (active)
N#C/C(=C\c1ccc(O)c(O)c1)C(=O)c1ccc(O)c(O)c1,–,31.6 µM (active)
CCCn1c(=O)c2[nH]c(-c3ccc(OCC(=O)NCCN)cc3)nc2n(CCC)c1=O,5.1% (inactive),–
COc1ccccc1CNCCCCCCNCCCCCCCCNCCCCCCNCc1ccccc1OC,0.2% (inactive),–
Clc1ccc(N2CCN(Cc3c[nH]c4ncccc34)CC2)cc1,–,inactive and 15.8 µM (active)
CCCCN1CCC(n2c(=O)[nH]c3ccccc32)CC1,6.5% (inactive),–
NCCNC(=O)c1ncsc1-c1cccc(F)c1,–,10 µM (active)
CC(C)(C=O)Cc1cc(C(C)(C)C)c(O)c(C(C)(C)C)c1,–,25.1 µM (active)
O=C(O)c1ccccc1Nc1cccc(C(F)(F)F)c1,–,3.98 µM (active)
Cn1cc(C2=C(c3ccc(Cl)cc3Cl)C(=O)NC2=O)c2ccccc21,–,3.16 µM (active)
CC(C)Cc1ccc([C@H](C)C(=O)O)cc1,–,inactive
NO,-18.7% (inactive),–
Nc1ccc(O)c(C(=O)O)c1,-7% [at 25.6 µM] (inactive),–
COc1cccc(C(=O)NCCN2CCN(c3ccc(Cl)cc3)CC2)c1,–,12.6 µM (active)
CNCC[C@H](Oc1ccc(C(F)(F)F)cc1)c1ccccc1,–,20 µM (active) and 5.01 µM (active) and 31.6 µM (active)
O=C(O)c1cc([N+](=O)[O-])ccc1NCCCc1ccccc1,–,31.6 µM (active)
